Laboratory results as given in PubChem BioAssay (NCI).
Compounds without any hit were thinned out: in the full panel of roughly 83,000, 20% have a hit.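 Cells were grown in 96-well plates and exposed to the test compound at a single concentration for 48 hours; results are reported as percent growth, with values below 10 considered active.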 Active and inactive are the calls of the source.

Assays:
Test in all cases: NCI-60 one-dose screen, 48 h (100 = growth as untreated, 0 = no growth, -100 = all killed)
Conditions in all cases: 10 µM unless noted
SK-MEL-2 melanoma = tested on: SK-MEL-2 melanoma
EKVX NSCLC = tested on: EKVX NSCLC
SN12C renal = tested on: SN12C renal
UO-31 renal = tested on: UO-31 renal
TK-10 renal = tested on: TK-10 renal
ACHN renal = tested on: ACHN renal
CAKI-1 renal = tested on: CAKI-1 renal
A498 renal = tested on: A498 renal
CCRF-CEM leukemia = tested on: CCRF-CEM leukemia
MOLT-4 leukemia = tested on: MOLT-4 leukemia

Measured: growth

O=C(Cn1c(-c2ccccc2)nc2ccccc21)N=Nc1c(O)[nH]c2ccc(Br)cc12
inactive: CCRF-CEM leukemia 32.5% | MOLT-4 leukemia 20.8%
active: SK-MEL-2 melanoma -8.9% | EKVX NSCLC -23.3% | SN12C renal 1.91% | UO-31 renal -47.5% | TK-10 renal -17.5% | ACHN renal -80% | CAKI-1 renal -8.86% | A498 renal -38.1%

O=S(=O)(c1nc(-c2ccc(Br)cc2)oc1-c1ccc(Cl)cc1)N1CCCC(O)C1 (stereo not drawn)
inactive: SK-MEL-2 melanoma 65.2% | EKVX NSCLC 50% | UO-31 renal 37.4% | TK-10 renal 102% | ACHN renal 53.8% | CAKI-1 renal 71.1% | A498 renal 83.3% | CCRF-CEM leukemia 48.1%
active: SN12C renal -59.5% | MOLT-4 leukemia 6.98%

FC(F)(F)c1cc2c(Cl)ncnc2n1CCN1CCCCC1
active: SK-MEL-2 melanoma -16% | UO-31 renal -96.3% | ACHN renal -22.5% | CCRF-CEM leukemia 4.18% | MOLT-4 leukemia -14.3%
inactive: EKVX NSCLC 72% | SN12C renal 59.7% | TK-10 renal 105% | CAKI-1 renal 21.3% | A498 renal 113%

COc1cc(C2CC(c3ccc(S(=O)(=O)NCCNc4nc(N(C)C)nc(N5CCOCC5)n4)cc3)=Nc3c(N)nc(N)nc3N2)cc(OC)c1OC (stereo not drawn)
inactive: SK-MEL-2 melanoma 108% | EKVX NSCLC 75.4% | SN12C renal 86.5% | UO-31 renal 80.5% | TK-10 renal 107% | ACHN renal 94.6% | CAKI-1 renal 88.4% | A498 renal 79% | CCRF-CEM leukemia 99.3% | MOLT-4 leukemia 89.3%

Cc1nn(-c2ccccc2)c2nc(C)n(C(=O)N/N=C/c3ccccc3)c(=O)c12
inactive: SK-MEL-2 melanoma 105% | EKVX NSCLC 94.4% | SN12C renal 97.9% | UO-31 renal 74.1% | TK-10 renal 123% | ACHN renal 94.9% | CAKI-1 renal 76.9% | A498 renal 112% | CCRF-CEM leukemia 96.3% | MOLT-4 leukemia 102%

COC(=O)c1c(C(=O)OC)c2c3ccccc3c3ccccc3n2c1C(=O)C(F)(F)F
inactive: SK-MEL-2 melanoma 94.4% | EKVX NSCLC 98.2% | SN12C renal 92.7% | UO-31 renal 65.9% | TK-10 renal 113% | ACHN renal 93.7% | CAKI-1 renal 64.8% | A498 renal 138% | CCRF-CEM leukemia 98.2% | MOLT-4 leukemia 117%

CCc1ccc(SC2c3cc(OC)ccc3Oc3nc(N)c(C#N)c(N)c32)cc1 (stereo not drawn)
active: SK-MEL-2 melanoma -88.8% | EKVX NSCLC -76.2% | SN12C renal 1.31% | UO-31 renal 4.16% | TK-10 renal -50.1% | ACHN renal 3.73% | CAKI-1 renal -56.5% | A498 renal -87.9% | CCRF-CEM leukemia 1.76% | MOLT-4 leukemia -50.1%

COc1ccc(N=Nc2c(N)nn3c(-c4ccc(F)cc4)ccnc23)cc1
inactive: SK-MEL-2 melanoma 102% | EKVX NSCLC 80.4% | SN12C renal 89% | UO-31 renal 99.6% | TK-10 renal 106% | ACHN renal 110% | CAKI-1 renal 94.5% | A498 renal 108% | CCRF-CEM leukemia 59.9% | MOLT-4 leukemia 85.5%

CC[C@]12C=CCN3CC[C@]4(C(=C(C(=O)OC)C1)Nc1cc(OC)c([C@@H]5[C@H]6O[C@H]6[C@@]6(CC)CC(C(=O)OC)=C7Nc8cc(O)ccc8[C@@]78CCN5[C@@H]68)cc14)[C@@H]32
active: SK-MEL-2 melanoma -67.3% | EKVX NSCLC 6.25% | SN12C renal -30.1% | UO-31 renal -4.18% | ACHN renal 1.9% | CCRF-CEM leukemia -5.67% | MOLT-4 leukemia -11.5%
inactive: TK-10 renal 25.6% | CAKI-1 renal 11.7% | A498 renal 59%

Cc1ccc(C(=O)Nc2ccc(-n3ccnc3)c(C(F)(F)F)c2)cc1C#Cc1cnc2cccnn12
inactive: EKVX NSCLC 27.5% | SN12C renal 14.4% | TK-10 renal 23% | ACHN renal 12.3% | CCRF-CEM leukemia 22.9%
active: SK-MEL-2 melanoma -23.6% | UO-31 renal 5.87% | CAKI-1 renal -4.4% | A498 renal -6.46% | MOLT-4 leukemia -32.5%

O=C1CC(c2ccc(I)cc2)OC2C=Cc3ccccc3C12 (stereo not drawn)
inactive: SK-MEL-2 melanoma 98.8% | EKVX NSCLC 82.9% | SN12C renal 99% | UO-31 renal 85.8% | TK-10 renal 139% | ACHN renal 109% | CAKI-1 renal 91.7% | CCRF-CEM leukemia 94.4% | MOLT-4 leukemia 96%

COc1ccc(/C=C/C(=O)c2ccc(S(=O)(=O)NCCNc3nc(N(C)C)nc(N4CCOCC4)n3)cc2)cc1
inactive: SK-MEL-2 melanoma 94.9% | EKVX NSCLC 81.1% | SN12C renal 91.6% | UO-31 renal 74.5% | TK-10 renal 114% | ACHN renal 104% | CAKI-1 renal 73.2% | A498 renal 89.2% | CCRF-CEM leukemia 80% | MOLT-4 leukemia 34.7%

Cc1ccc(C(=O)Nc2cc(-c3ccccc3)cc(C(F)(F)F)c2)cc1C#Cc1cnc2cccnn12
inactive: SK-MEL-2 melanoma 58.7% | EKVX NSCLC 63% | SN12C renal 65.9% | UO-31 renal 56.5% | TK-10 renal 79.3% | ACHN renal 59.9% | CAKI-1 renal 70.4% | A498 renal 133% | CCRF-CEM leukemia 38.1% | MOLT-4 leukemia 35.5%

O=C(NN1C(=O)/C(=C/C=C/c2ccc([N+](=O)[O-])o2)SC1=S)c1ccc(O)cc1
active: SK-MEL-2 melanoma -89.4% | EKVX NSCLC -98.1% | SN12C renal -97.5% | UO-31 renal -92.7% | TK-10 renal -99.3% | ACHN renal -100% | CAKI-1 renal -100% | CCRF-CEM leukemia -24% | MOLT-4 leukemia -40.7%

COc1ccc(/C=C/c2nc3ccccc3n3c(-c4cccc([N+](=O)[O-])c4)nnc23)cc1
inactive: A498 renal 75.7%
active: SK-MEL-2 melanoma -60.3% | EKVX NSCLC -52% | SN12C renal -72.2% | UO-31 renal -90.3% | TK-10 renal -47.3% | ACHN renal -97.5% | CAKI-1 renal -91.1% | CCRF-CEM leukemia -14.9% | MOLT-4 leukemia -36.5%

COc1ccc2c(c1)C(=O)N(C)C2C1c2c(cc3c(c2OC)OCO3)CCN1C (stereo not drawn)
inactive: SK-MEL-2 melanoma 57.5% | EKVX NSCLC 62.6% | SN12C renal 76.9% | UO-31 renal 49.4% | TK-10 renal 78.6% | ACHN renal 46.5% | CAKI-1 renal 31.6% | A498 renal 91.5% | CCRF-CEM leukemia 66.3% | MOLT-4 leukemia 46.4%

CN1C(=O)C2(C(C#N)=C(c3ccc(Cl)cc3)Nc3c2c(-c2ccccc2)nn3-c2ccccc2)c2ccccc21 (stereo not drawn)
inactive: SK-MEL-2 melanoma 89.8% | EKVX NSCLC 80.7% | SN12C renal 86.3% | UO-31 renal 71.7% | TK-10 renal 103% | ACHN renal 89.5% | CAKI-1 renal 71% | A498 renal 144% | CCRF-CEM leukemia 75.6% | MOLT-4 leukemia 64.4%

COc1cc(/C=C/C(=O)c2cnn(-c3cc(=O)[nH]c4ccc(Cl)cc34)c2C)cc(OC)c1OC
active: SK-MEL-2 melanoma -80.6% | EKVX NSCLC -4.28% | SN12C renal 0.0215% | UO-31 renal -72.6% | TK-10 renal 0.154% | ACHN renal -35.4% | CAKI-1 renal -68.4% | A498 renal -21.5% | CCRF-CEM leukemia -16.7% | MOLT-4 leukemia -10.9%

Cc1cc(C2(c3cc(C)c(OCC(O)CNc4c(C)n(C)n(-c5ccccc5)c4=O)cc3C(C)C)OC(=O)c3ccccc32)c(C(C)C)cc1OCC(O)CNc1c(C)n(C)n(-c2ccccc2)c1=O (stereo not drawn)
active: SK-MEL-2 melanoma -5.35%
inactive: EKVX NSCLC 16.3% | SN12C renal 26.6% | UO-31 renal 19.1% | TK-10 renal 24.8% | ACHN renal 17.1% | CAKI-1 renal 21.9% | A498 renal 55.4% | CCRF-CEM leukemia 12.3% | MOLT-4 leukemia 13.1%

Nc1nnc(CS(=O)(=O)c2ccccc2)s1
inactive: SK-MEL-2 melanoma 113% | EKVX NSCLC 103% | SN12C renal 106% | UO-31 renal 77.1% | TK-10 renal 98.7% | ACHN renal 104% | CAKI-1 renal 88.8% | A498 renal 137% | CCRF-CEM leukemia 102% | MOLT-4 leukemia 103%

O=C1NC(=NC23CC4CC(CC(C4)C2)C3)N/C1=C\c1ccc2ncccc2c1
active: SK-MEL-2 melanoma -5.99% | EKVX NSCLC 9.7% | SN12C renal -2.27% | TK-10 renal -22.9% | ACHN renal 4.48% | CAKI-1 renal -61.1% | A498 renal -31% | CCRF-CEM leukemia -15% | MOLT-4 leukemia -13%
inactive: UO-31 renal 14.7%

O=C1Nc2ccccc2/C1=C/C(=O)c1cc2ccccc2oc1=O
active: ACHN renal -47.6%
inactive: SK-MEL-2 melanoma 99.5% | EKVX NSCLC 89.6% | SN12C renal 99.3% | UO-31 renal 45.8% | TK-10 renal 102% | CAKI-1 renal 75.5% | A498 renal 223% | CCRF-CEM leukemia 54.7% | MOLT-4 leukemia 41%

Cc1cc(Cl)ccc1NC(=O)Nc1ccc(-c2ccc3c(c2)NC(=O)/C3=C\c2ccc[nH]2)cc1
inactive: SK-MEL-2 melanoma 121% | EKVX NSCLC 67.5% | SN12C renal 97.6% | UO-31 renal 78.3% | TK-10 renal 115% | ACHN renal 98.8% | CAKI-1 renal 99% | A498 renal 119% | CCRF-CEM leukemia 97.8% | MOLT-4 leukemia 86.2%

CC1=C(C(=O)OCc2ccccc2)C(c2ccc(N(C)C)cc2)n2c(nc3ccccc32)N1 (stereo not drawn)
inactive: SK-MEL-2 melanoma 96.5% | EKVX NSCLC 46% | SN12C renal 98.2% | UO-31 renal 61.1% | TK-10 renal 99.4% | ACHN renal 88.5% | CAKI-1 renal 55.6% | A498 renal 74.5% | CCRF-CEM leukemia 105% | MOLT-4 leukemia 100%

N/C(=N\c1nc2ccc([N+](=O)[O-])cc2s1)NC(=O)Nc1ccccc1Cl
active: UO-31 renal -32.1% | ACHN renal -41.4% | A498 renal -5.78%
inactive: SK-MEL-2 melanoma 88.1% | EKVX NSCLC 58.4% | SN12C renal 25.5% | TK-10 renal 17.8% | CAKI-1 renal 43.1% | CCRF-CEM leukemia 74.9% | MOLT-4 leukemia 83.5%

COC(=O)c1cc(C(=O)C(Br)Br)n2c1ccc1c3ccccc3ccc12
inactive: SK-MEL-2 melanoma 104% | EKVX NSCLC 43.3% | SN12C renal 53.3% | UO-31 renal 37.8% | TK-10 renal 65.3% | ACHN renal 36.2% | CAKI-1 renal 58.3% | A498 renal 121% | CCRF-CEM leukemia 35.6% | MOLT-4 leukemia 22.9%
